# Assay results as given in the supplement of paper PMC11018630.
# Structures can show the parent of a compound that is named as a salt. ± gives the standard deviation of the averaged measurements.
# Tested on: RDEB dermal fibroblasts EB119
# Experiment: day of extracellular matrix detachment from plate (days); higher = delayed detachment (less fibrotic matrix)
# Conditions: compound concentration: 10 uM
row,SMILES,day of extracellular matrix detachment from plate
1,C[N+](C)(CCOc1ccccc1)Cc1ccccc1.O=C([O-])c1cc2ccccc2cc1O [Bephenium Hydroxynaphthoate],26 ± 1.4
2,CSc1ccc2c(c1)N(CCC1CCCCN1C)c1ccccc1S2 (centres undefined) [Thioridazine HCl],39
3,O=C(O)CCCCCCCC(=O)O [Azelaic acid],26.3 ± 1.1
4,COCCCOc1ccnc(C[S+]([O-])c2nc3ccccc3[nH]2)c1C (centres undefined) [Rebeprazole sodium],25
5,OC(c1cc(C(F)(F)F)nc2c(C(F)(F)F)cccc12)C1CCCCN1 (centres undefined) [Mefloquine HCl],39
6,Cc1cc(/C=C/C#N)cc(C)c1Nc1ccnc(Nc2ccc(C#N)cc2)n1 [Rilpivirine],39
7,C=CC[C@@H]1/C=C(\C)C[C@H](C)C[C@H](OC)[C@H]2O[C@@](O)(C(=O)C(=O)N3CCCC[C@H]3C(=O)O[C@H](/C(C)=C/[C@@H]3CC[C@@H](O)[C@H](OC)C3)[C@H](C)[C@@H](O)CC1=O)[C@H](C)C[C@@H]2OC [Tacrolimus (FK506)],20.7 ± 1.1
8,O=C1C(O)=C([C@H]2CC[C@H](c3ccc(Cl)cc3)CC2)C(=O)c2ccccc21 [Atovaquone],26 ± 1.4
9,CNC(=O)[C@H](Cc1ccccc1)NC(=O)[C@H](CC(C)C)[C@H](CSc1cccs1)C(=O)NO [Batimastat (BB-94)],18
10,CCN(CC)CCCC(C)Nc1ccnc2cc(Cl)ccc12 (centres undefined) [Chloroquine Phosphate],35.3 ± 1.1
11,CC(C)[C@H]1C(=O)N[C@@H](CCCNC(=N)N)C(=O)NCC(=O)N[C@@H](CC(=O)O)C(=O)N[C@H](Cc2ccccc2)C(=O)N1C [Cilengitide],4
12,CN1CCC(COc2cnc(-c3cccc(Cn4nc(-c5cccc(C#N)c5)ccc4=O)c3)nc2)CC1,15.5 ± 3.5
13,CCN(CCO)CCCC(C)Nc1ccnc2cc(Cl)ccc12 (centres undefined) [Hydroxychloroquine Sulfate],32
14,CCCCCCCCc1ccc(CCC(N)(CO)CO)cc1 [Fingolimod (FTY720) HCl],26 ± 1.4
15,Nc1nc(NC2CC2)c2ncn([C@H]3C=C[C@@H](CO)C3)c2n1 [Abacavir sulfate],27
16,CCCN(CCC)C(=O)C1=Cc2ccc(-c3ccc(C(=O)N4CCCC4)cc3)cc2N=C(N)C1 [Motolimod (VTX-2337)],26 ± 1.4
17,CCOC(=O)[C@H]1O[C@@H]1C(=O)N[C@@H](CC(C)C)C(=O)NCCC(C)C [Aloxistatin],25
18,O=C(O[C@H]1CN2CCC1CC2)N1CCc2ccccc2[C@@H]1c1ccccc1 [Solifenacin succinate],33.3 ± 1.1
19,CC(C)(CO)[C@@H](O)C(=O)NCCCO [D panthenol],26 ± 1.4
